Compounds without any hit were thinned out: in the full panel of roughly 79,000, 15% have a hit. A number with no mark means an inactive call. The source made the active and inactive calls. Rule as the data show it: active = growth inhibition above about 70%; inactive = the rest.
Tests used:
[1] = NCI Yeast Anticancer Drug Screen. Data for the rad50 strain (AID 155);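 also: 0% = growth of vehicle-only cultures of the same strain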; conditions: S. cerevisiae rad50 strain growth inhibition; at 50.0 µM; active compounds read high
Summary of the method: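 Readout: growth inhibition relative to vehicle-treated cultures. Compound exposure was carried out in a genetically defined yeast strain deficient in DNA damage repair.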

[2] = NCI Yeast Anticancer Drug Screen. Data for the mec2-1 strain (AID 157); conditions: S. cerevisiae mec2-1 strain, at 50.0 µM, active compounds read high
Summary of the method: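 Compounds were applied to mec2-1 yeast cells. Their growth was then compared with that of vehicle-treated cultures to give growth inhibition.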

[3] = NCI Yeast Anticancer Drug Screen. Data for the sgs1 mgt1 strain (AID 161);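 also: 0% = growth of cultures given vehicle only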; conditions: S. cerevisiae sgs1 mgt1 strain, at 50.0 µM, active compounds read high
Summary of the method: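 Compounds are added to genetically altered yeast, and growth is compared with cultures given vehicle alone to give percent inhibition.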

[4] = NCI Yeast Anticancer Drug Screen. Data for the cln2 rad14 strain (AID 165);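 also: 0% = growth equal to vehicle treated cultures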; conditions: S. cerevisiae cln2 rad14 strain, at 50.0 µM, active compounds read high
Summary of the method: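 Strain: cln2 rad14 yeast, altered in cell cycle control and DNA damage repair. Read-out: growth inhibition vs vehicle.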

[5] = NCI Yeast Anticancer Drug Screen. Data for the bub3 strain (AID 167); conditions: S. cerevisiae bub3 mutant strain, at 50.0 µM, active compounds read high
Summary of the method: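 Readout: yeast growth inhibition, expressed relative to vehicle-only wells. The test organism is a mutant strain from a panel with lesions in DNA repair or checkpoint genes.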

[6] = NCI Yeast Anticancer Drug Screen. Data for the mlh1 rad18 strain (AID 175); conditions: S. cerevisiae mlh1 rad18 strain growth inhibition; at 50.0 µM; active compounds read high
Summary of the method: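 A repair-deficient yeast strain is exposed to test compound, and growth is scored relative to vehicle-treated controls.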

SMILES | growth inhibition [1] | growth inhibition [2] | growth inhibition [3] | growth inhibition [4] | growth inhibition [5] | growth inhibition [6]
COc1cc(C=Nc2cc(Cl)c(N=O)c(Cl)c2)ccc1N(CCCCl)CCCCl | 33.4% | -13% | 40.8% | -15.8% | 2.2% | 12.3%
Cc1cc(=O)[nH]c(-n2[nH]c(C)c(CCO)c2=O)n1 | -13.3% | -17.2% | 14.8% | 19.9% | -5.9% | 18.4%
CC1COC(C(=O)O)(c2ccccc2)O1 (stereo not given) | -1.05% | -3.55% | -2.1% | -17.6% | -0.35% | 6.7%
O=c1oc2ccccc2c(O)c1[N+](=O)[O-] | 10.6% | -11.2% | -6.4% | 2.7% | -7.15% | 3.65%
COc1cc(O)c(C(C)=O)c2c1C=CC(C)(C)O2 | -4.95% | -47.1% | -19.9% | -16.8% | -13.8% | -14.7%
O=C1CCC2(C=Nc3ccccc32)C2Cc3ccccc3N12 (stereo not given) | -27.3% | -11.8% | -6.8% | 3.75% | 8.05% | -29.7%
CC(=O)OCCn1c(Cc2ccc(Cl)cc2)nn(C(C)=O)c1=O | 14.4% | 5.95% | 20.1% | 6.7% | -15.2% | 15.3%
COCn1c2ccc(OC(C)=O)cc2c2c(=O)oc(N(C)C)nc21 | -14.8% | -31.6% | -29.4% | -5.5% | -11.6% | -11.7%
CCCCOC(=O)C1(C(=O)OCCCC)CC1 | 14.8% | -7.6% | 1.3% | 1.6% | -3.75% | 3.55%
CCN(CC)CCCC(C)Nc1cc(C)nc(Nc2nc3cc(Cl)c(Cl)cc3[nH]2)n1 (stereo not given) | 96.8% (active) | 94.1% (active) | 97.4% (active) | 56.2% | 83.9% (active) | 95.8% (active)
COc1cc(OC)c2c3c(OC)cc(OC)c4c(=O)c(O)c(C[C@@H](C)O)c(c5c(C[C@@H](C)O)c(O)c(=O)c1c25)c43 | 66.8% | 46.4% | 37% | -4.45% | 34.4% | 54.9%
CCCCCCP(=O)(CCCC)CCCC | 38.1% | 11.9% | 41.2% | -20.9% | -12% | -0.2%
C#CCCOC1(OC)N=NC(C)(C)O1 (stereo not given) | 1.05% | 0.9% | -6.95% | 12.3% | -2.65% | -24.6%
CN(C)/C=C/C(=O)c1ccccc1 | 61.6% | 30.1% | 17.6% | -16.4% | 6.05% | 8.95%
CC1C2CC(C(S(=O)(=O)O)C2=O)C1(C)C (stereo not given) | 9.25% | -7% | -32.5% | 6.45% | -36.8% | -29.3%
c1ccc2c3nnc(c2c1)SCCCSc1nnc(c2ccccc12)SCCCS3 | -9.3% | -13.3% | -2.5% | 1.6% | 1.8% | -0.95%
C[Si](C)(C)C#CCOC=C1CC1 | 26% | -39.5% | -27.2% | 9.15% | -11.7% | -34.5%
C=CCc1cc(C(=O)O)ccc1OC | -36.4% | -23.6% | -16.1% | -1.7% | -30.4% | -13.9%
CCC1OC(=O)C(C)C(OC2CC(C)(O)C(O)C(C)O2)C(C)C(O)C(C)(O)CC(C)C(=O)C(C)C(O)C1C (stereo not given) | -14.4% | -22.6% | 0.5% | -5.4% | -21.2% | -5.15%
CCCSc1n[nH]c(=S)c2nc[nH]c12 | -2% | -24.3% | -14.8% | -5.5% | -21.8% | -1.15%

SMILES | growth inhibition [1] | growth inhibition [2] | growth inhibition [3] | growth inhibition [4] | growth inhibition [5] | growth inhibition [6]
O=C1CC(c2ccccc2)C(c2ccccc2)C1C(=O)OCCc1ccccc1 (stereo not given) | 36% | 2.85% | 2.45% | 1.5% | -16.9% | 1.3%
CN(C)C(=O)Nc1ccc2c(c1)OCO2 | 0.8% | 8.6% | -1.4% | -31.9% | -13.2% | 9.45%
CN(CC(=O)NC(=O)c1ccccc1)c1ccccc1 | 4% | -2% | 8.85% | -0.75% | 11% | 3.2%
CCOc1ccc(/C(O)=C/c2nc3ccccc3nc2/C=C(\O)c2ccc(OCC)cc2)cc1 | -2.1% | -13.7% | 16.4% | -0.75% | 36% | 13.6%
COc1cc(N(Cc2ccc3oc(=O)c(-c4ccccc4)nc3c2)Cc2ccc3oc(=O)c(-c4ccccc4)nc3c2)cc(OC)c1OC | 29.6% | -2.45% | 13.5% | -35.1% | 15% | 9.15%
c1ccc2c(c1)CCCC(N1CCOCC1)C2 (stereo not given) | 2.3% | 2.7% | 16.9% | 11.1% | -24.3% | 15.9%
C/C=C/c1cc(C=O)cc(OC)c1O | 0.15% | -8.1% | -5.4% | -10.6% | -4.4% | 5.75%
CCC1C(C#N)=C(O)NC(O)=C1C#N | 25.8% | 6.1% | 11.8% | 8.6% | 19.2% | -1.65%
CCOC(=O)CCc1cnc[nH]1 | -60.5% | -8.95% | -3.05% | -14.1% | -4.55% | -0.75%
Cc1ccccc1C(N)=O | 23.7% | 3.6% | 11.2% | -12.6% | 12.8% | 26.5%
CCCCCCCCCSCCOC(=S)N(C)C | 13.7% | 14.7% | 79.2% (active) | 2.7% | 21.8% | 34.6%
COCc1ccccc1P(c1ccccc1COC)c1ccccc1COC | 31% | 18.9% | 42% | 16.2% | 10.5% | 36%
CSc1nc2c(c(=O)n(C)c(=O)n2C)n1C | 30.4% | -3.25% | -10.7% | 8.15% | 9.15% | 24.9%
O=[N+]([O-])c1cc2c3c(cccc3c1O)CC2 | -18.1% | -8.9% | -4% | -9.85% | 4.45% | 24%
CNCCC1CCCCCC1 | 1.8% | 5.45% | -1.15% | -13.5% | 10.9% | -2.8%
O=C(CC(=O)c1ccccc1)CC(=O)c1ccc(C(=O)CC(=O)CC(=O)c2ccccc2)cc1 | 29.4% | 1.3% | 30.9% | 0.85% | -1.8% | 22.4%
CCCN(CCC)CCc1cc(C(C)=O)n(S(=O)(=O)c2ccc(C)cc2)c1 | -10.2% | -17.8% | 0.3% | 19.6% | -7.35% | 21.4%
COC(CNc1nc2c(s1)c1c(O)c3c(O)c(C)c4c(c32)C(=O)C(C)(O/C=C\C(OC)C(C)C(OC(C)=O)C(C)C(O)C(C)C(O)C(C)/C=C/C=C(/C)C(=O)N1)O4)OC (stereo not given) | 6.15% | -5.6% | -13% | 14.3% | -15.6% | -4.65%
CCOc1ccccc1N1C(=O)CSC1=S | 15.2% | 14.2% | 51.2% | -14% | 48.9% | 30.2%
CCOC1(OCC)C2(Cl)C(Cl)=C(Cl)C1(Cl)C1CCCC12 (stereo not given) | 23.7% | 3.75% | 11.5% | 17.1% | -12.7% | 20.6%

Reference: PubChem BioAssay (NCI)
